{"source": "PubChem BioAssay AID777", "about": "(Sanford-Burnham Center for Chemical Genomics, 2007)", "note": "The campaign covered roughly 96,000 compounds. About 19,000 (20%) were called active. A selection follows. Values without a mark were called inactive.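 Rule for the calls: active = blocking of liver enzyme CYP2C9 beyond about 50% at 5 µM (limit read from the data); inactive = the rest.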"}
{"target": "Cytochrome P450 2C9 (Homo sapiens) (UniProt P11712)", "sequence (P11712 whole entry, looked up)": "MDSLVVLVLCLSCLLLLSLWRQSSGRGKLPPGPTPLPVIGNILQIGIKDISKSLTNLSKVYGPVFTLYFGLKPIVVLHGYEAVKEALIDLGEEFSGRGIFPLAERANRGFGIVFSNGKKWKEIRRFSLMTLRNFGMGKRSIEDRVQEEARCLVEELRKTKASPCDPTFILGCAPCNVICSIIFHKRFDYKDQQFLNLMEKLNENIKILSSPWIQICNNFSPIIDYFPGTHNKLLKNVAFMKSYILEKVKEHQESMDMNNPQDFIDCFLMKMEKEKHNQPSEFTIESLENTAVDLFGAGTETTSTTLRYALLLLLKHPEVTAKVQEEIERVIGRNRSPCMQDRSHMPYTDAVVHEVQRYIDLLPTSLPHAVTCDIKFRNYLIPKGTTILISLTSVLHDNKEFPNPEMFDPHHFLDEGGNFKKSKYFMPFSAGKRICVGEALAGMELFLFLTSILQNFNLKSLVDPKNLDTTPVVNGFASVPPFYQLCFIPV", "assay": "blockers of cytochrome P450 2C9 activity – biochemical, luminescence, ADME assay, primary screen (AID 777)", "settings": "CYP2C9 Supersomes, luciferin-H conversion, at 5 µM, hits give high values"}
{"smiles": "O=C(CSc1ccc(/C=N/NC(=O)c2cccc(F)c2)o1)Nc1ccccc1", "inhibition": "80.3% (active)"}
{"smiles": "COc1ccc(CCNS(=O)(=O)c2ccc(Cl)s2)cc1OC", "inhibition": "87.3% (active)"}
{"smiles": "Cc1ccc(-c2nc3ccccc3[nH]2)cc1N", "inhibition": "40.6%"}
{"smiles": "COc1ccccc1CCNC(=O)c1cnccn1", "inhibition": "-35.8%"}
{"smiles": "CCOc1ccc2nc(NC(=O)CSc3nc4c(c(=O)n(C)c(=O)n4C)n3CC)sc2c1", "inhibition": "52.2% (active)"}
{"smiles": "Cc1cc(C)cc(N(CC(=O)N2CC=C(c3ccccc3)CC2)S(=O)(=O)c2c(C)noc2C)c1", "inhibition": "90.8% (active)"}
{"smiles": "Cc1ccc2[nH]c3c(c2c1)CN(C(=O)CN1CCN(c2ccccc2)CC1)CC3", "inhibition": "30.7%"}
{"smiles": "O=C(NCc1ccco1)c1cc2sccc2n1Cc1ccc(F)cc1", "inhibition": "60.8% (active)"}
{"smiles": "CCCCCNC(=O)Cc1ccc(OC)cc1", "inhibition": "14.9%"}
{"smiles": "Cc1ccc(-c2nn(C(C)(C)C)c3ncnc(N)c23)cc1", "inhibition": "25.5%"}
{"smiles": "COc1ccc(CCNC(=O)c2cc(-c3ccc4c(c3)OCO4)on2)cc1OC", "inhibition": "6.7%"}
{"smiles": "O=C(O)C1CCCN(S(=O)(=O)c2cccc3cccnc23)C1", "note": "(stereo unspecified)", "inhibition": "-20.2%"}
{"smiles": "C=CCNC(=O)c1csc(-c2ccccc2)n1", "inhibition": "35.2%"}
{"smiles": "O=C(O)[C@@H]1CCCN1c1ncnc2sc3c(c12)CCC3", "inhibition": "4.9%"}
{"smiles": "CCCCn1nc(C(=O)N2CCc3ccccc32)c2ccccc2c1=O", "inhibition": "41%"}
{"smiles": "O=C(COc1ccccc1)NCCc1nc2ccccc2[nH]1", "inhibition": "28.6%"}
{"smiles": "O=C(NCc1ccccc1)[C@@H]1CSC2c3ccccc3C(=O)N21", "note": "(stereo partly specified)", "inhibition": "67.1% (active)"}
{"smiles": "COC(=O)c1sc2ncccc2c1OCc1ccc(Cl)cc1Cl", "inhibition": "9.3%"}
{"smiles": "Cc1cc(NC(=O)COc2ccc(Cl)cc2Cl)n(CCC#N)n1", "inhibition": "16.2%"}
{"smiles": "CCOc1cc(S(=O)(=O)NC2CC(C)(C)NC(C)(C)C2)ccc1F", "inhibition": "-1.2%"}
{"smiles": "CCCNC(=O)N1CCN(C(=O)NCCC)CC1", "inhibition": "2.7%"}
{"smiles": "N=c1c2c(-c3ccccc3)c(-c3ccccc3)oc2ncn1Cc1ccco1", "inhibition": "45.2%"}
{"smiles": "COc1ccccc1N1CC(C(=O)Nc2ccc(S(=O)(=O)N3CCOCC3)cc2)CC1=O", "note": "(stereo unspecified)", "inhibition": "8.1%"}
{"smiles": "O=C(OCC(=O)N1CCN(C(=O)c2ccco2)CC1)c1ccccc1Cc1ccccc1", "inhibition": "31.9%"}
{"smiles": "Cc1nnc(NC(=O)CCCOc2ccccc2)s1", "inhibition": "-8.5%"}
{"smiles": "CCOc1ccc(NC(=O)CCS(=O)(=O)c2cccc3nsnc23)cc1", "inhibition": "33.7%"}
{"smiles": "CCOC(=O)c1ccn(-c2nc(-c3ccco3)cc(C(F)(F)F)n2)n1", "inhibition": "62% (active)"}
{"smiles": "COc1cccc(C2/C(=C(/O)c3ccncc3)C(=O)C(=O)N2CCCN(C)C)c1", "note": "(stereo unspecified)", "inhibition": "-17.5%"}
{"smiles": "CCOC(=O)CN1C(=O)C(=O)c2cc(C)ccc21", "inhibition": "8.3%"}
{"smiles": "Cc1cc(C)n(-c2ccc(Cl)c(C(=O)O)n2)n1", "inhibition": "-21%"}
{"smiles": "O=c1cc(CSc2ccccn2)nc(N2CCN(c3ccccc3)CC2)[nH]1", "inhibition": "3.6%"}
{"smiles": "CCCn1nnnc1NC(=O)COc1ccc(Cl)cc1C", "inhibition": "46.7%"}
{"smiles": "CCC(CC)C(=O)Nc1cccc(C(=O)N2CCCC2)c1", "inhibition": "12.7%"}
{"smiles": "Cc1ccc(C(=O)N(CN2CCCC2=O)c2ccc(F)cc2)cc1", "inhibition": "-20%"}
{"smiles": "COc1ccc(NC(=O)c2ccc(OC)cc2)cc1", "inhibition": "-13.7%"}
{"smiles": "CCc1ccccc1NC(=O)c1cccs1", "inhibition": "-6.7%"}
{"smiles": "CCCCC(=O)Nc1ccc2c(c1)OCCO2", "inhibition": "60.5% (active)"}
{"smiles": "CC1(C)CC(CC(=O)O)C(=O)O1", "note": "(stereo unspecified)", "inhibition": "4.1%"}
{"smiles": "CCCOc1ccc(NC(=O)C2CCCNC2=O)cc1", "note": "(stereo unspecified)", "inhibition": "1.9%"}
{"smiles": "O=C(CSC1=NCCS1)Nc1nc(-c2ccccc2)cs1", "inhibition": "60.8% (active)"}
{"smiles": "CCN(CC)CCN1C(=O)C(=O)/C(=C(/O)c2cnn(-c3ccccc3)c2C)C1c1cccs1", "note": "(stereo unspecified)", "inhibition": "-11.5%"}
{"smiles": "CC(=O)OC(C(=O)NCCc1ccccc1)c1cccnc1", "note": "(stereo unspecified)", "inhibition": "-7.6%"}
{"smiles": "COc1ccc(N2CC(C)Cn3c2nc2c3c(=O)n(Cc3ccccc3F)c(=O)n2C)c(OC)c1", "note": "(stereo unspecified)", "inhibition": "-4.7%"}
{"smiles": "COc1cc(OC)cc(C(=O)NC(=S)N2CCN(c3ccc(C(F)(F)F)cc3[N+](=O)[O-])CC2)c1", "inhibition": "13.9%"}
{"smiles": "COC(=O)C1=CN(C)C=C(C(=O)OC)C1c1ccc(Cl)cc1Cl", "inhibition": "28%"}
{"smiles": "C=CCN(C(=O)Cn1ncc2c1-c1cc(C)ccc1OC2)c1ccccc1", "inhibition": "38.4%"}
{"smiles": "COCCCn1c(SCc2cccc(OC)c2)nc2cc(OC)c(OC)cc2c1=N", "inhibition": "71.3% (active)"}
{"smiles": "Cc1ccc(NC(=O)CN2CCC3(O)CCCCC3C2c2ccc3c(c2)OCO3)c(C)c1", "note": "(stereo unspecified)", "inhibition": "90.4% (active)"}
{"smiles": "CCOC(=O)c1c(NC(=O)CCl)sc(C(=O)N(CC)CC)c1C", "inhibition": "49.6%"}
{"smiles": "Cc1ccc(C2CC(c3cccc(C)c3)n3nc(N)nc3N2)cc1", "note": "(stereo unspecified)", "inhibition": "11.1%"}
{"smiles": "CC(C)(C)n1nnnc1C(c1ccc(F)cc1)N1CCN(Cc2ccc3c(c2)OCO3)CC1", "note": "(stereo unspecified)", "inhibition": "30.9%"}
{"smiles": "Cc1cc(C)nc(NC(=O)C(C)N2C(=O)c3ccccc3C2=O)n1", "note": "(stereo unspecified)", "inhibition": "-15.6%"}
{"smiles": "CCOc1ccc(NC(=O)CC2NCCNC2=O)cc1", "note": "(stereo unspecified)", "inhibition": "-7%"}
{"smiles": "COc1cc(/C=C2\\SC(=S)N(Nc3ncc(C(F)(F)F)cc3Cl)C2=O)cc(OC)c1OC", "inhibition": "4.4%"}
{"smiles": "Cc1ccc(C)c(N2CCN(C(=O)CCCCn3c(=O)[nH]c4ccccc4c3=O)CC2)c1", "inhibition": "61.9% (active)"}
{"smiles": "CCOc1ccc(CCNC(=O)C(CC)n2nc(C)n3c(cc4sccc43)c2=O)cc1OCC", "note": "(stereo unspecified)", "inhibition": "51.6% (active)"}
{"smiles": "CCOCCCNC(=O)C(NC(=O)CNC(=O)c1ccccc1)c1ccc(C)cc1", "note": "(stereo unspecified)", "inhibition": "-22.9%"}
{"smiles": "CC(=O)CSc1nnc(CSc2ncccn2)n1C1CCCCC1", "inhibition": "-10.7%"}
{"smiles": "COC(=O)C1C(=O)CC(C)(O)C(C(=O)OC)C1c1ccc2c(c1)OCO2", "note": "(stereo unspecified)", "inhibition": "5.1%"}
{"smiles": "CCn1c(Cc2ccccc2)nnc1SCC(=O)Nc1ccccc1", "inhibition": "4%"}
{"smiles": "CCC(C)NC(=O)CCCc1ccccc1", "note": "(stereo unspecified)", "inhibition": "-17.4%"}
{"smiles": "O=c1cc(-c2ccccc2)nc(N2CCCCC2)[nH]1", "inhibition": "-5.8%"}
{"smiles": "COc1ccc(Cc2nnc(SCC(=O)c3cccc([N+](=O)[O-])c3)n2C)cc1", "inhibition": "38.7%"}
{"smiles": "Cn1c(=O)c2c(nc(N3CCCCCC3)n2CC(O)COc2ccc(Cl)cc2)n(C)c1=O", "note": "(stereo unspecified)", "inhibition": "20%"}
{"smiles": "CCC(=O)NC(Nc1cc(C)ccn1)(C(F)(F)F)C(F)(F)F", "inhibition": "23.8%"}
{"smiles": "COc1ccc(-c2nc(CS(=O)CC(=O)N3CCc4ccccc4C3)c(C)o2)cc1", "note": "(stereo unspecified)", "inhibition": "40.4%"}
{"smiles": "Cc1ccc(SCC(=O)c2sc(-c3ccccc3)nc2C)cc1", "inhibition": "83.6% (active)"}
{"smiles": "O=C(CSCc1ccc([N+](=O)[O-])cc1)NCCSCc1ccccc1", "inhibition": "44.2%"}
{"smiles": "Cc1ccc(S(=O)(=O)N2CCC(C(=O)N[C@@H](C)C(=O)NCCc3ccccc3)CC2)cc1", "inhibition": "-25.2%"}
{"smiles": "CCc1ccccc1NC(=O)CSc1nnc([C@@H](NC(=O)OC(C)(C)C)C(C)C)o1", "inhibition": "20.3%"}
{"smiles": "Cc1ccccc1N1CC(c2nc3ccccc3[nH]2)CC1=O", "note": "(stereo unspecified)", "inhibition": "29.8%"}
{"smiles": "Cc1ccc(NC2(C#N)C(=O)Nc3ccccc32)cc1", "note": "(stereo unspecified)", "inhibition": "-24.6%"}
{"smiles": "CC(C)C(=O)Nc1cccc(C(=O)Nc2ccc3c(c2)OCO3)c1", "inhibition": "57.2% (active)"}
{"smiles": "CCOc1cc2[nH]c(=O)n(CCC(=O)NCc3ccc(OC)cc3)c(=O)c2cc1OCC", "inhibition": "-2.1%"}
{"smiles": "CCN(CC)c1nc(-c2ccccc2)cc(C(F)(F)F)c1C#N", "inhibition": "89.5% (active)"}
{"smiles": "O=C(NCCCN1CCOCC1)c1cc2c(s1)CCC2", "inhibition": "-6.3%"}
{"smiles": "CCOc1c(OC)cc(C2C(C#N)=C(N)Oc3n[nH]c(-c4ccncc4)c32)cc1OC", "note": "(stereo unspecified)", "inhibition": "20.1%"}
{"smiles": "CC(=O)c1cc(-c2ccccc2)[nH]c1N1CCCC1", "inhibition": "12.9%"}
{"smiles": "COc1ccc(N(CC(=O)N/N=C/c2cccs2)S(=O)(=O)c2ccc(OC)c(OC)c2)cc1", "inhibition": "44.2%"}
{"smiles": "O=C(CS(=O)(=O)Cc1ccccc1)NCC1CCCO1", "note": "(stereo unspecified)", "inhibition": "-17.4%"}
{"smiles": "O=S(=O)(c1ccc(Br)cc1)n1ccc2ccccc21", "inhibition": "-2.4%"}
{"smiles": "O=C(NCc1ccccn1)c1ccc2nc(-c3ccco3)c(-c3ccco3)nc2c1", "inhibition": "67.3% (active)"}
{"smiles": "S=C(NCCC1=CCCCC1)Nc1ccccc1", "inhibition": "14.4%"}
{"smiles": "COC(=O)c1cc(C(=O)OC)cc(N2C(=O)CC(N3CCN(c4ccccc4)CC3)C2=O)c1", "note": "(stereo unspecified)", "inhibition": "49%"}
{"smiles": "CCOc1ccccc1NC(=O)c1cc(S(=O)(=O)N2CCC3(CC2)OCCO3)ccc1F", "inhibition": "6.8%"}
{"smiles": "CCSc1nc(-c2ccc(OC)cc2)cc(-c2ccc(OC)cc2)c1C#N", "inhibition": "75.3% (active)"}
{"smiles": "CCOC(=O)N1CCN(C(=O)c2cnc3n(c2=O)CCS3)CC1", "inhibition": "-13.7%"}
{"smiles": "CCN1CCN(c2ccc([N+](=O)[O-])cc2C(=O)c2ccc(Cl)cc2)CC1", "inhibition": "-60.5%"}
{"smiles": "CCCCCOC(=O)C1=C(C)Nc2nnnn2C1c1ccc(OC)c(OC)c1OC", "note": "(stereo unspecified)", "inhibition": "56.5% (active)"}
{"smiles": "CC(=O)c1sc(NC(=O)c2ccc(C)cc2)nc1C", "inhibition": "6.9%"}
{"smiles": "COc1ccccc1CNC(=O)c1ccc(SC)cc1OC", "inhibition": "-50.7%"}
{"smiles": "COc1ccc(CNC(=O)c2cc3c(=O)n4ccccc4nc3n(CC3CCCO3)c2=N)cc1", "note": "(stereo unspecified)", "inhibition": "9.5%"}
{"smiles": "O=C(CCN1C(=O)c2ccncc2C1=O)Nc1ccc2c(c1)OCCO2", "inhibition": "-3.9%"}
{"smiles": "O=C(Cc1ccc(F)cc1)NC1CCCC1", "inhibition": "-37.8%"}
{"smiles": "CCOC(=O)N1CCN(S(=O)(=O)c2cc(Br)cc3c2N(C(=O)C2CC2)CC3)CC1", "inhibition": "50.2% (active)"}
{"smiles": "C=CCNc1nc(C)nc(OC)n1", "inhibition": "-13.4%"}
